Reference: PubChem BioAssay (NCATS)
Inconclusive results are not listed. Calls of active or inactive are those of the source. Calls come from the whole dose curve; as a rule, active = well fitted curve in the direction sought with a large enough effect; inconclusive = small, poorly fitted or top-dose-only effect, or another doubt; inactive = no such curve, though single readings can be large; an effect the other way counts as inactive or inconclusive.

How the values were obtained:
[1] = molecular target: Calcium and integrin-binding protein 1 (Homo sapiens) (UniProt Q99828); experiment: Primary qHTS for Identification of Calcium Integrin Binding Protein 1 (CIB1) Competitor (AID 1508620); settings: CIB1-GST / FITC-alphaIIb peptide fluorescence polarization; series mostly up to 57.7 µM;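 note: GST tagged CIB1 binding a fluorescein labelled alphaIIb integrin peptide tracer; top concentration of the series differs between compounds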
Chain of Calcium and integrin-binding protein 1 (Homo sapiens) (Q99828 whole entry, looked up): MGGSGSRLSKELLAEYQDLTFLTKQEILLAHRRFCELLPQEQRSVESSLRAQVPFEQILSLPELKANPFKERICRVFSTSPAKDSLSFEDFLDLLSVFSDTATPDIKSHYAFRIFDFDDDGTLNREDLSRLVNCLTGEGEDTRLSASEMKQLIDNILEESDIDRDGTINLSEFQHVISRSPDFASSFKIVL
How it was run: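 Fluorescence polarization competition: CIB1-GST (1 uM final) preincubated with compound 15 min at room temperature, then FITC-labeled alphaIIb peptide (100 nM final) added for another 15 min. Polarization read at Ex 480/Em 540.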

[2] = Primary qHTS for inhibitors of nuclear receptor binding SET domain protein 2 (NSD2) in an isogenic RCH-ACV NSD2 p.E1099K mutant (9B) (AID 1645876); settings: RCH-ACV NSD2 E1099K (9B) viability, CellTiter-Glo, 72 h; series mostly up to 44.9 µM; note: nearly all actives have a fitted effect of over 70% in size
[3] = Primary qHTS for inhibitors of nuclear receptor binding SET domain protein 2 (NSD2) in an RCH-ACV wild type WT cells (2C) (AID 1645877); settings: RCH-ACV (leukaemia line) NSD2 WT (2C) viability, CellTiter-Glo, 72 h; series mostly up to 44.9 µM; note: nearly all actives have a fitted effect of over 70% in size
% is set by controls: 0 for no effect and ±100 for the full control effect.

CC1=C[C@H](O)[C@H]2C(C)(C)CCC[C@]2(C)[C@@]1(O)CO
inactive: Potency [1] | Potency [2] | Potency [3]

C=CC1(C)C=C2CC[C@H]3[C@@](C)(C(=O)O)CCC[C@]3(C)C2CC1 (some centres not stated)
inactive: Potency [1] | Potency [2] | Potency [3]

C=Cc1ccc(O[C@@H]2O[C@H](CO[C@@H]3O[C@@H](C)[C@H](O)[C@@H](O)[C@H]3O)[C@@H](O)[C@H](O)[C@H]2O)cc1
inactive: Potency [1] | Potency [2] | Potency [3]

CC1=C(C(=O)OC2OC(COC3OC(CO)C(O)C(O)C3O)C(O)C(O)C2O)C(C)(C)CCC1 (configuration not stated)
inactive: Potency [1] | Potency [2] | Potency [3]

O=C(O)CC(CCc1ccccc1)OC1OC(CO)C(O)C(O)C1O (configuration not stated)
inactive: Potency [1] | Potency [2] | Potency [3]

O=C(OC[C@H]1O[C@@H](Oc2ccccc2CO)[C@H](O)[C@@H](O)[C@@H]1O)c1ccccc1
inactive: Potency [1] | Potency [2] | Potency [3]

C=C(CC/C=C(\C)C(=O)O)C1(O)CC=C(C)CC1 (configuration not stated)
inactive: Potency [1] | Potency [2] | Potency [3]

C/C=C(\C)C(=O)OC[C@H]1O[C@@H](O[C@H]2[C@@H](O[C@H]3O[C@H](CO)[C@@H](O)[C@H](O)[C@H]3O[C@@H]3O[C@H](CO)[C@@H](O)[C@H](O)[C@H]3O)O[C@H](COC(=O)/C(C)=C/C)[C@@H](O)[C@@H]2O)[C@H](O)[C@@H](O)[C@@H]1O
inactive: Potency [1] | activity change, negative = viability loss [2] -10.2% [at 9.23 µM] | activity change, negative = cell killing [3] -10.7% [at 9.23 µM]

CC(O)C(O)/C=C/C=C/C(=O)O[C@@H]1C=C(C(=O)O)[C@](O)(CO)[C@@]2(C)CCCC(C)(C)[C@H]12 (some centres not stated)
inactive: Potency [1] | Potency [2] | Potency [3]

O=S(=O)(O)c1ccc(Nc2ncnc3c2ncn3[C@@H]2O[C@H](CO)[C@@H](O)[C@H]2O)cc1
inactive: Potency [1] | Potency [2] | Potency [3]

C/C=C(/C)C(=O)OC1CC(C)(C)CC2C3=CCC4C5(C)CCC(OC6OC(C)C(OC7OC(C(=O)O)C(O)C(OC8OC(CO)C(O)C(O)C8OC8OC(CO)C(O)C(O)C8O)C7O)C(O)C6O)C(C)(C)C5CCC4(C)C3(C)C(OC(=O)/C=C/C=C/C=C/CCC)C(OC(C)=O)C12CO (configuration not stated)
inactive: activity change, negative = inhibition [1] 0.802% [at 12.4 µM] | activity change, negative = viability loss [2] -8.21% [at 9.23 µM] | activity change, negative = cell killing [3] -14.8% [at 9.23 µM]

CC(=O)OC1CCC2(C)C(CCC3(C)C2CC=C2C4CC(C)(C)CCC4(C)CCC23C)C1(C)C(=O)O (configuration not stated)
inactive: Potency [1] | Potency [2] | Potency [3]

COc1cc(C(CO)C(OC2OC(CO)C(O)C(O)C2O)c2ccc(O)c(OC)c2)ccc1O (configuration not stated)
inactive: Potency [1] | Potency [2] | Potency [3]

C=C1C(OC(C)=O)CCC2(C)CCC(C(C)(C)O)CC12 (configuration not stated)
inactive: Potency [1] | Potency [2] | Potency [3]

CC1CC(=O)C2=C(O1)OC1(C)CCC3C(C)(C)C4OC4C(=O)C3(C)C1C2 (configuration not stated)
inactive: Potency [1] | Potency [2] | Potency [3]

COc1ccc(C(=O)OC2C3C=COC(OC4OC(CO)C(O)C(O)C4O)C3C3(CO)OC23)cc1OC (configuration not stated)
inactive: Potency [1] | Potency [2] | Potency [3]

COC(=O)C1=CO[C@@H](O[C@@H]2O[C@H](CO[C@@H]3O[C@H](CO)[C@@H](O)[C@H](O)[C@H]3O)[C@@H](O)[C@H](O)[C@H]2O)[C@@H]2C(CO)=CC[C@H]12
inactive: Potency [1] | Potency [2] | Potency [3]

CC1=C2C(=O)C=C(CO[C@@H]3O[C@H](CO)[C@@H](O)[C@H](O)[C@H]3O)[C@@H]2[C@H]2OC(=O)[C@H](C)[C@@H]2[C@@H](O)C1
inactive: Potency [1] | Potency [2] | Potency [3]

C[C@@H]1O[C@@H](O[C@H]2[C@H](O[C@H]3[C@H](O[C@H]4CC[C@@]5(C)C(CC[C@]6(C)C5CC=C5[C@@H]7CC(C)(C)C[C@@H](O)[C@]7(C)CC[C@]56C)[C@@]4(C)CO)O[C@H](C(=O)O)[C@@H](O)[C@@H]3O)O[C@H](CO)[C@H](O)[C@@H]2O)[C@H](O)[C@H](O)[C@H]1O (some centres not stated)
inactive: Potency [1] | outcome [2] inactive [at 9.23 µM] | outcome [3] inactive [at 9.23 µM]

C=C(C(=O)O)[C@H]1C[C@]2(C)C(=O)CC[C@]23O[C@H]1C[C@@H]3C
inactive: Potency [1] | Potency [2] | Potency [3]

C=C1CCC2[C@](C)(CCC[C@]2(C)C(=O)O)[C@H]1CC/C(C)=C/C(=O)OC (some centres not stated)
inactive: Potency [1] | Potency [2] | Potency [3]

COC(=O)C1=CO[C@@H](O[C@@H]2O[C@H](CO)[C@@H](O)[C@H](O)[C@H]2O)[C@@H]2[C@@H](C(=O)O)CC[C@H]12
inactive: Potency [1] | Potency [2] | Potency [3]

COc1cc(O[C@@H]2O[C@H](CO[C@H]3OC[C@](O)(CO)[C@H]3O)[C@@H](O)[C@H](O)[C@H]2O)cc(OC)c1O
inactive: Potency [1] | Potency [2] | Potency [3]

O=C(C1OC1/C=C/c1ccc2c(c1)OCO2)N1CCCCC1 (configuration not stated)
inactive: Potency [1] | Potency [2] | Potency [3]

CC1C2=CC(=O)OC2(O)CC2C1C(OC(=O)c1ccccc1)C(OC(=O)c1ccccc1)C1(O)C2(C)CCC(O)C1(C)C(=O)O (configuration not stated)
inactive: Potency [1] | Potency [2] | Potency [3]

CC(=O)OC1C(O)/C(C)=C\C2C(OC(=O)c3ccccc3)C(C)CC2(OC(C)=O)C(OC(C)=O)C(C)/C=C/C(C)(C)C1OC(C)=O (configuration not stated)
inactive: Potency [1] | Potency [2] | Potency [3]

CC(=O)O[C@@H]1[C@H](OC(C)=O)C[C@@]2(C)C(CC[C@@H](C)[C@]23Cc2c(O)cc4c(c2O3)CN([C@@H](CCC(=O)O)C(=O)O)C4=O)C1(C)C (some centres not stated)
inactive: Potency [1] | Potency [2] | Potency [3]

O=C(O)C[C@H]1CCC(=O)[C@@H]1C/C=C\CCO
inactive: Potency [1] | Potency [2] | Potency [3]

COc1cc2c(c(OC)c1O)C(c1ccc(O)cc1)C1C(=O)OC3C(COC(=O)C1=C2)OC(CO)(OC1OC(COC(=O)/C=C/c2ccc(OC4OC(C)C(O)C(O)C4O)cc2)C(O)C(O)C1O)C3O (configuration not stated)
inactive: Potency [1] | activity change, negative = viability loss [2] -11.1% [at 9.23 µM] | activity change, negative = cell killing [3] -15.9% [at 9.23 µM]

CCC(C)/C=C(C)/C=C/C1=CC2=C(Cl)C(=O)C(C)(OC(C)=O)C(=O)C2=CN1C(CC(=O)O)C(=O)O (configuration not stated)
inactive: Potency [1] | Potency [2] | Potency [3]

CC1(C)CC[C@]2(C(=O)O)CC[C@]3(C)C(=CCC4[C@@]5(C)CC[C@H](O)C(C)(C)C5CC[C@]43C)C2C1 (some centres not stated)
inactive: Potency [1] | Potency [2] | Potency [3]

COC(=O)C[C@H]1C(C)(C)[C@H](OC(=O)C(C)C)C2CC3=C4CC(=O)O[C@@H](c5ccoc5)[C@]4(C)CCC3[C@@]1(C)C2=O (some centres not stated)
inactive: Potency [1] | Potency [2] | Potency [3]

C=CC(C)(O)CC/C=C(\C)C(=O)O[C@@H]1[C@@H](O)[C@H](OC(C)(C=C)CC/C=C(\C)C(=O)O)O[C@H](CO)[C@H]1OC(=O)/C(C)=C/CCC(C)(O)C=C (some centres not stated)
inactive: Potency [1] | Potency [2] | Potency [3]

CC1(C)C[C@@H]2[C@H](C1)[C@@]1(C)C[C@]13C(O)OC[C@]3(O)[C@H]2O (some centres not stated)
inactive: Potency [1] | Potency [2] | Potency [3]

CC(O)CCc1ccc(O[C@@H]2O[C@H](CO)[C@@H](O)[C@H](O)[C@H]2O)cc1 (some centres not stated)
inactive: Potency [1] | Potency [2] | Potency [3]

COc1cc(CCCO)ccc1O[C@@H]1O[C@H](CO)[C@@H](O)[C@H](O)[C@H]1O
inactive: Potency [1] | Potency [2] | Potency [3]

O=C(OC[C@H]1O[C@H](O[C@]2(CO)O[C@H](CO)[C@@H](O)[C@@H]2O)[C@H](O)[C@@H](O)[C@@H]1O)c1ccc(O)cc1
inactive: Potency [1] | Potency [2] | Potency [3]

CC1=C2CC(=O)C(C)CC/C=C(\C)CC2OC1=O (configuration not stated)
inactive: Potency [1] | Potency [2] | Potency [3]

C=C1C(=O)O[C@@H]2CC(C)=C([C@@H](C)CCCOC(C)=O)[C@@H](O)[C@H]12
inactive: Potency [1] | Potency [2] | Potency [3]
